Experiment [1] can be described thus: resazurin metabolic signal in HepG2 cells – cell-based, resazurin fluorescence, 24 h, PK04 Diversity Set, profiling panel (AID 1172). Also: test concentration not given here. Particulars: HepG2 viability, higher = more signal. Background: Resazurin is reduced to fluorescent resorufin, in cell work by metabolically active cells.
Experiment [2] is described as follows: budding yeast growth changes without added modifier – OD600, strain BY4716, 24 h, basal condition, primary screen (AID 1173). Particulars: S. cerevisiae BY4716 growth, OD600, 24 h; higher = more signal, called active from +8 up or from −8 down.
Experiment [3] in a line: viability profiling in MM1S myeloma cells – cell-based, resazurin fluorescence, basal, 24 h, PK04 Diversity Set, profiling panel (AID 1174). Also: test concentration not given here. Particulars: higher = more signal, called active from +8 up or from −8 down.
For experiment [4], the target named is Dihydroorotate dehydrogenase (quinone), mitochondrial (Plasmodium falciparum (isolate 3D7)) (UniProt Q08210). Description: inhibition of P. falciparum DHODH – biochemical, C-terminal His tag, absorbance 600 nm, primary screen (AID 1175).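 Also: recombinant parasite enzyme with a five histidine tag at its C terminus; test concentration not given here.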 Particulars: PfDHODH enzyme, DCIP absorbance 600 nm; higher = more signal, called active from +8 up or from −8 down.
A short description of experiment [5]: inhibition of PAO1 biofilm formation – strain PAO1, LB-PBS medium, absorbance 600 nm, primary screen (AID 1176). Also: test concentration not given here. Particulars: P. aeruginosa PAO1 growth/biofilm, A600, 12 h; higher = more signal.
The nature of experiment [6]: growth modulation of vineyard yeast isolate – strain RM11-1a, OD600, basal, 24 h, primary screen (AID 1177).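 Also: cultures grown under basal conditions with no added stressor; test concentration not given here.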 Particulars: S. cerevisiae RM11-1a growth, OD600, 24 h; higher = more signal, called active from +8 up or from −8 down.
Experiment [7] is described as follows: growth of efflux-deficient E. coli DRC39 – strain DRC39, OD650, 24 h, E. coli filamentation inducers, primary screen (AID 1178).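 Also: growth measured as culture turbidity by optical density at 650 nm; test concentration not given here.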 Particulars: E. coli DRC39 acrAB, higher = more signal, called active from +8 up or from −8 down.
Experiment [8] in a line: growth of efflux-deficient E. coli DRC39 – strain DRC39, OD650, 48 h, E. coli filamentation inducers, primary screen (AID 1179).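 Also: screen aims at cell division blockers that make cells filament.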 Particulars: E. coli DRC39 delta-acrAB growth, higher = more signal, called active from +8 up or from −8 down.
The nature of experiment [9]: viability profiling in RPMI8226 myeloma cells – cell-based, resazurin fluorescence, basal, 24 h, PK04 Diversity Set, profiling panel (AID 1180).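 Also: RPMI8826 multiple myeloma cell line at 5000 cells per well; test concentration not given here.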 Particulars: higher = more signal.
For experiment [10], the target named is E3 ubiquitin-protein ligase XIAP (Homo sapiens) (UniProt P98170). Description: small molecules binding XIAP protein – biophysical, small-molecule microarray, fluorescence 635 nm, primary screen (AID 1181).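 Also: score merges 667 nm emission and signal to noise over triplicate slides.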 Particulars: higher = more signal.

Active and inactive are the calls of the source. Unless noted, no rule for the calls is given here.

Chain of Dihydroorotate dehydrogenase (quinone), mitochondrial (Plasmodium falciparum (isolate 3D7)) (Q08210 whole entry, looked up): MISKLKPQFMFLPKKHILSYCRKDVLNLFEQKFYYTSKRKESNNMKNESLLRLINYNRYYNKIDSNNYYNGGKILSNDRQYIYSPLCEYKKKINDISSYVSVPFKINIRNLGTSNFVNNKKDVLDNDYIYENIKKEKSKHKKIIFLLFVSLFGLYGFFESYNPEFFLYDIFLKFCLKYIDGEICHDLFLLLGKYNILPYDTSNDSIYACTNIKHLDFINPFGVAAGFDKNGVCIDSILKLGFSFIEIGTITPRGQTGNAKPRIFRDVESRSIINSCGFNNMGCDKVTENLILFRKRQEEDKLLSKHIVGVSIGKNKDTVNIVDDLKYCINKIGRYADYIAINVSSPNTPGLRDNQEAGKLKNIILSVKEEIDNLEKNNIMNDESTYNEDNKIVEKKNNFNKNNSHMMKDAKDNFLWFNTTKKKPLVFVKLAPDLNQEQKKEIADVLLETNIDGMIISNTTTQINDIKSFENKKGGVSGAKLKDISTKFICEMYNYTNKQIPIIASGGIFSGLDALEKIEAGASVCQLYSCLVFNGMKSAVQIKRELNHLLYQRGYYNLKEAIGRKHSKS
Chain of E3 ubiquitin-protein ligase XIAP (Homo sapiens) (P98170 whole entry, looked up): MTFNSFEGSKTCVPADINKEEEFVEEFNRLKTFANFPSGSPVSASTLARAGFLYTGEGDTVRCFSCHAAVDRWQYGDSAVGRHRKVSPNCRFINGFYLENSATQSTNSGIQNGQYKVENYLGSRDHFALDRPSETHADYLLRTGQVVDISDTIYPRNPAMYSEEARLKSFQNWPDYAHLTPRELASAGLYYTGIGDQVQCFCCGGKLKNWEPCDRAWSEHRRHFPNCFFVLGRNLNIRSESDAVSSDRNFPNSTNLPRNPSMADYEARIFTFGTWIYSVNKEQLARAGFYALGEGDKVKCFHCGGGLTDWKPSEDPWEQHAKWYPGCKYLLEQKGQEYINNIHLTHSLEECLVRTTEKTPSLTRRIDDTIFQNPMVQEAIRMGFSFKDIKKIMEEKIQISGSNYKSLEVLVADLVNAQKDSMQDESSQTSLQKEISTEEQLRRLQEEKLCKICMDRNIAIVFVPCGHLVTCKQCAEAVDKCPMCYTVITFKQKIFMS

For the compound `C=C(COC)C(=O)CC[C@H](OC(=O)c1cccnc1)c1ccccc1OCCO`, the z-score in [1] is -0.577; in experiment [2], -0.332 (inactive); in experiment [3], -3.06 (inactive); in experiment [5], 1.45 (inactive); in experiment [6] it was -0.511 (inactive); in [7], -0.438 (inactive). Also, the z-score is -0.285 (inactive) in experiment [8] and -2.92 in [9]. The composite z-score in experiment [4] is -0.414 (inactive); in experiment [10] it was -0.0143.

Regarding `CCOC(=O)C=Cc1cccc(OC)c1O`, the z-score was -0.537 in [1]; -6.47 (inactive) in experiment [2]; -0.649 (inactive) in experiment [3]; -2.06 (inactive) in experiment [5]; -1.34 (inactive) in experiment [6]; -0.597 (inactive) in [7]. Further, the values for the z-score in experiment [8] and in experiment [9] were -1.03 (inactive) and -1.07, respectively. The composite z-score in experiment [4] is -1.15 (inactive); in [10] it was 0.0036.

On to `CC(C)N1C(=O)c2ccccc2[C@](C)(C(=O)NCCCN(C)C)[C@@H]1c1ccc(CO)cc1`, for which the z-score is 0.257 in [1]; -0.919 (inactive) in experiment [2]; 0.627 (inactive) in [3]; -0.522 (inactive) in experiment [5]; -0.283 (inactive) in experiment [6]; 0.0957 (inactive) in experiment [7]. In addition, the z-score in [8] is -0.429 (inactive); in experiment [9] it was 0.842. In addition, the results for the composite z-score in experiment [4] and in experiment [10] were 0.0044 (inactive) and 0.0871, respectively.

Turning to `COC(=O)[C@@]1(Cc2ccc(F)cc2)[C@H]2c3cc(C(=O)N4CCCC4)n(Cc4ccc(Cl)c(C(F)(F)F)c4)c3C[C@H]2CN1C(=O)c1ccccc1`, the z-score in [1] is -1.03; in [2], 1.55 (inactive); in experiment [3] it was -2.02 (inactive); in experiment [5], 0.84 (inactive); in experiment [6], 0.78 (inactive); in experiment [7], -0.178 (inactive). Besides, the z-score in experiment [8] was 0.272 (inactive); in experiment [9] it was -3.32. Further, the composite z-score in experiment [4] was 0.0979 (inactive); in experiment [10], 0.553.

On to `[N-]=[N+]=Nc1ccccc1[C@@H]1OC(c2ccc(OCCCO)cc2)=N[C@]1(CCS(=O)(=O)c1ccccc1)C(=O)O`, for which the z-score in [1] was 0.97; in experiment [2], -0.14 (inactive); in experiment [3], -0.3 (inactive); in [5], -0.884 (inactive); in experiment [6], 0.82 (inactive); in experiment [7], 0.277 (inactive). Moreover, the z-score in experiment [8] was 0.82 (inactive); in experiment [9] it was 0.205. Also, the composite z-score in experiment [4] was -23.4 (active); in [10], 0.125.

`CCCCC(=C=CC[C@H](O)c1ccccc1OCCO)C[C@H](O)c1cc(Cl)cc(Cl)c1O`: the z-score is -0.268 in experiment [1]; -4.13 (inactive) in experiment [2]; -0.392 (inactive) in experiment [3]; 0.33 (inactive) in experiment [5]; 0.31 (inactive) in experiment [6]; 0.504 (inactive) in experiment [7]. For the same compound, the values for the z-score in experiment [8] and in experiment [9] were 0.32 (inactive) and -0.45, respectively. The figures for the composite z-score in [4] and in [10] were -1.69 (inactive) and -0.138, respectively.

Regarding `COc1ccc(C#Cc2ccc3c(c2)[C@]2(C(=O)N3)[C@H](c3ccc(OCCO)cc3)N3[C@H](c4ccccc4)[C@H](c4ccccc4)OC(=O)[C@H]3[C@@H]2C(=O)Nc2nc3ccccc3s2)cc1`, the z-score in experiment [1] was 0.534; in experiment [2], 0.436 (inactive); in [3] it was 0.217 (inactive); in experiment [5], 3.64 (inactive); in experiment [6], 1.55 (inactive); in experiment [7], 0.528 (inactive). The z-score in experiment [8] is 1.25 (inactive); in experiment [9], 0.174. Further, the composite z-score in experiment [4] is -3.02 (inactive); in experiment [10], 0.75.

As for `COc1ccc(CCNC(=O)[C@@]2(C)c3ccccc3C(=O)N(Cc3ccccc3)[C@H]2c2ccc(CO)cc2)cc1`, the z-score in experiment [1] is 0.976; in [2], -1.12 (inactive); in experiment [3], 0.617 (inactive); in [5], 0.938 (inactive); in [6], -0.803 (inactive); in [7], 0.605 (inactive). The z-score in experiment [8] was 0.535 (inactive); in [9], 1.43. Moreover, the results for the composite z-score in [4] and in [10] were -0.984 (inactive) and -0.138, respectively.

With `CC(C)CNC(=O)[C@@]1(C)c2ccccc2C(=O)N(C(C)C)[C@H]1c1ccc(CO)cc1`, the z-score is -0.174 in experiment [1]; -0.128 (inactive) in experiment [2]; -0.434 (inactive) in experiment [3]; -0.273 (inactive) in experiment [5]; -0.207 (inactive) in experiment [6]; -0.314 (inactive) in [7]. Further, the values for the z-score in [8] and in [9] were -0.049 (inactive) and -0.434, respectively. In addition, the values for the composite z-score in experiment [4] and in experiment [10] were -0.449 (inactive) and -0.135, respectively.

For `C#C[C@H]1Oc2ccccc2S(=O)(=O)N2CCC[C@@H]12`, the z-score in experiment [1] was -0.87; in experiment [2] it was -0.454 (inactive); in experiment [3] it was -0.482 (inactive); in [5], -0.0582 (inactive); in [6], -0.0887 (inactive); in experiment [7], 0.0374 (inactive). Moreover, the z-score is -0.29 (inactive) in experiment [8] and -0.652 in experiment [9]. The figures for the composite z-score in [4] and in experiment [10] were 0.112 (inactive) and -0.299, respectively.

`C=CC[C@@]1(C(=O)OC)N=C(c2ccc(OCCCO)cc2)O[C@@H]1c1ccccc1CN=[N+]=[N-]`: the z-score was 1.09 in experiment [1]; -12.3 (active) in [2]; -1.72 (inactive) in [3]; -0.347 (inactive) in [5]; -0.712 (inactive) in [6]; 0.419 (inactive) in [7]. Besides, the z-score in experiment [8] was 0.967 (inactive); in experiment [9] it was -0.494. For the same compound, the values for the composite z-score in [4] and in [10] were -0.509 (inactive) and -0.0868, respectively.

With `C/C=C/[C@H](CCn1cc([C@H](O)c2ccccc2)nn1)[Si](C)(C)c1ccc(OC)cc1`, the z-score is 0.0881 in experiment [1]; -0.289 (inactive) in experiment [2]; 0.183 (inactive) in experiment [3]; 0.626 (inactive) in [5]; 0.15 (inactive) in experiment [6]; 0.265 (inactive) in [7]. Moreover, the z-score in experiment [8] was -0.0867 (inactive); in [9], -0.187. The composite z-score in [4] is -0.393 (inactive); in [10], -0.0936.

As for `O=C1OCC=C[C@H]2OC34C=CCN(CCN5CCOCC5)C(=O)[C@H]3N(CCCCCCO)C(=O)[C@@H]4[C@@H]12` (stereo not given in full), the z-score was -0.151 in experiment [1]; -0.0603 (inactive) in experiment [2]; 0.501 (inactive) in experiment [3]; -0.677 (inactive) in experiment [5]; -0.762 (inactive) in experiment [6]; -0.193 (inactive) in experiment [7]. The figures for the z-score in experiment [8] and in experiment [9] were 0.0937 (inactive) and 0.406, respectively. The composite z-score in [4] was -1.97 (inactive); in [10], 0.232.
